# Measurements published in PubChem BioAssay (Tox21).
# A number with no mark means an inactive call. Results filed as inconclusive are left out. A call without a number means that no potency is given here. Activity calls are given as the source filed them. Unless noted, the call rests on the fitted dose curve; in most records, active means well fitted curve in the direction sought with a large enough effect in the repeat runs; inconclusive means weak or mixed curves; inactive means no such curve, though single readings can be large; an effect the other way counts as inactive or inconclusive.
# Legend:
# [1] = A CellTox Green Cytotoxicity Assay to monitor cytotoxicity in HEK293 cells - 32 hour (AID 1224881); further: nearly all actives have a fitted effect of over 40% in size
# How it was run: (§1)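 Cells (HEK293, 600/well) and dye reagent are dispensed together. After 5 h at 37 C, 23 nL compound is pinned in. Plates stay at 37 C for 40 h with fluorescence read at 0h, 8h, 16h, 24h, 32h and 40h.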
# [2] = A CellTox Green Cytotoxicity Assay to monitor cytotoxicity in HepG2 cells - 0 hour (AID 1224882); further: nearly all actives have a fitted effect of over 35% in size
# How it was run: (§2)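 Cells and non-lytic dye reagent are dispensed together (600 HepG2 cells/well) and incubated 5 h before DMSO compound transfer. Kinetic fluorescence is then recorded in the same wells during 40 h at 37 C.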
# [3] = A CellTox Green Cytotoxicity Assay to monitor cytotoxicity in HepG2 cells - 32 hour (AID 1224883); further: nearly all actives have a fitted effect of over 50% in size
# How it was run: as §2
# [4] = A CellTox Green Cytotoxicity Assay to monitor cytotoxicity in HEK293 cells - 8 hour (AID 1224884); further: nearly all actives have a fitted effect of over 35% in size
# How it was run: as §1
# [5] = qHTS RealTime-Glo MT Cell Viability Assay in HepG2 cells - 16 hour (AID 1224885); further: nearly all actives have a fitted effect of over 50% in size
# How it was run: (§3)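 Tox21 10K library screened in qHTS format on HepG2 cells carrying RealTime-Glo reagents. Compounds were added after a 5 h preincubation, and the luminescent signal from continuous culture was measured repeatedly during 40 h treatment.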
# [6] = qHTS RealTime-Glo MT Cell Viability Assay in HEK293 cells - 24 hour (AID 1224886); further: nearly all actives have a fitted effect of over 50% in size; further: potency means the concentration at half of the fitted maximal effect
# How it was run: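 Luminescence generated by NanoLuc from substrate produced by living HEK293 cells served as the viability signal. Each value reflects the reading at its stated time point during continuous 40 h compound exposure at 37 C.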
# [7] = qHTS RealTime-Glo MT Cell Viability Assay in HEK293 cells - 8 hour (AID 1224887); further: nearly all actives have a fitted effect of over 50% in size; further: potency means the concentration at half of the fitted maximal effect
# How it was run: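 Real-time viability in HEK293: signal arises when living cells convert a prosubstrate for NanoLuc in the medium, so luminescence tracks viable cell number. Compound (23 nL, DMSO) added 5 h post-seeding; kinetic reads at 0–40 h, 37 C.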
# [8] = A CellTox Green Cytotoxicity Assay to monitor cytotoxicity in HEK293 cells - 16 hour (AID 1224888); further: nearly all actives have a fitted effect of over 35% in size
# How it was run: as §1
# [9] = qHTS RealTime-Glo MT Cell Viability Assay in HepG2 cells - 0 hour (AID 1224889); further: nearly all actives have a fitted effect of over 50% in size
# How it was run: as §3
# [10] = A CellTox Green Cytotoxicity Assay to monitor cytotoxicity in HepG2 cells - 8 hour (AID 1224890); further: nearly all actives have a fitted effect of over 45% in size
# How it was run: as §2
# [11] = qHTS assay to identify small molecule antagonists of the estrogen receptor alpha (ER-alpha) signaling pathway using the BG1 cell line in the presence of 0.1 nM 17-beta-estradiol - cell viability counter screen (AID 1259241); further: nearly all actives have a fitted effect of over 40% in size
# How it was run: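 Live-cell protease activity (CellTiter-Fluor fluorescence, 30 min) was read in the same wells after VM7Luc4E2 cells had been exposed to compounds with 0.1 nM 17beta-estradiol for 22 hr at 37C.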
# [12] = qHTS assay to identify small molecule antagonists of the androgen receptor (AR) signaling pathway using the MDA cell line in the presence of 0.5 nM R1881 - cell viability counter screen (AID 1259242); further: nearly all actives have a fitted effect of over 45% in size
# How it was run: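 Steps: plate MDA-kb2 cells, rest 5 hr at 37C without CO2; pin in compounds in DMSO; add R1881 to 0.5 nM final; incubate 16 hr; add CellTiter-Fluor, 30 min; read fluorescence.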
# [13] = target: Estrogen receptor (Homo sapiens) (UniProt P03372); assay: qHTS assay to identify small molecule antagonists of the estrogen receptor alpha (ER-alpha) signaling pathway using the BG1 cell line in the presence of 0.1 nM 17-beta-estradiol (AID 1259244); further: nearly all actives have a fitted effect of over 50% in size
# Chain of Estrogen receptor (Homo sapiens) (P03372 whole entry, looked up): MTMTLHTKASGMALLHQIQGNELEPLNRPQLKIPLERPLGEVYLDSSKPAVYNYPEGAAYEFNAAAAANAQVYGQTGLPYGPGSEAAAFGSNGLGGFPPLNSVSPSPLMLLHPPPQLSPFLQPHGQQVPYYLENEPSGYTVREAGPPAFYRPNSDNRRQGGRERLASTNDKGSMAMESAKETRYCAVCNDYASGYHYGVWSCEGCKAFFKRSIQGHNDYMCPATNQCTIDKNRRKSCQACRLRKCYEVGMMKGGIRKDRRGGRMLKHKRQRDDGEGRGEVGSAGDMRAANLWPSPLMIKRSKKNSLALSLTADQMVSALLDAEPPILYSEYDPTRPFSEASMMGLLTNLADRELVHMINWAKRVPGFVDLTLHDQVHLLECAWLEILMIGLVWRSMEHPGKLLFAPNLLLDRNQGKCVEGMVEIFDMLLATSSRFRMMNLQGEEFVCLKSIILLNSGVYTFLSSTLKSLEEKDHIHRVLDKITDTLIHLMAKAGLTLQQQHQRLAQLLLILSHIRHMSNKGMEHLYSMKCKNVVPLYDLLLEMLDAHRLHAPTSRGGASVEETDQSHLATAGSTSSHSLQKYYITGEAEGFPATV
# How it was run: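 Antagonist mode: compounds in DMSO are pinned onto VM7Luc4E2 reporter cells, 0.1 nM final 17beta-estradiol is added, and after 22 h at 37C luciferase luminescence is measured with ONE-Glo.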
# [14] = qHTS assay to identify small molecule HDAC inhibitors (AID 1259364);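 further: wild-type HCT-116 cells with endogenous class I/II HDAC activity; top concentration of the series differs between compounds; nearly all actives have a fitted effect of over 45% in size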
# How it was run: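 Cells (HCT-116, wild type) are seeded at 1,500 per well, incubated overnight, treated with compound in DMSO for 2 hr, then developed with HDAC-Glo I/II reagent for 30 min at room temperature.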
# [15] = qHTS assay to identify small molecule HDAC inhibitors - cell viability counter screen (AID 1259365)
# How it was run: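 HCT-116 (wild type), 1,500 cells/well, overnight 37C/5% CO2; compound in DMSO 2hr; CellTiter-Glo 30min RT; luminescence read.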
# [16] = qHTS assay to identify small molecule agonists of the sonic hedgehog signaling (Shh) pathway - cell viability counter screen (AID 1259366); further: nearly all actives have a fitted effect of over 50% in size
# How it was run: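 CellTiter-Fluor fluorescence read-out, 1 hr at 37C, added after 23hr compound exposure. Cells: 3T3 Gli1-Luc, an NIH/3T3 clone with stably integrated Gli1-Luc reporter, plated 4hr before compound.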
# [17] = qHTS assay to identify small molecule antagonists of the sonic hedgehog signaling (Shh) pathway - cell viability counter screen (AID 1259367); further: nearly all actives have a fitted effect of over 55% in size
# How it was run: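 Tox21 library chemicals were tested on a Gli1-Luc NIH/3T3 clone (2,000 cells/well) stimulated by conditioned medium; viability was quantified as fluorescence from CellTiter-Fluor reagent added at 23 hr.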
# [18] = qHTS assay to identify small molecule agonists of the sonic hedgehog signaling (Shh) pathway (AID 1259368; calls by dose curve;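 further: NIH/3T3-derived 3T3Gli1-Luc cells carrying a stable Gli1-driven firefly luciferase reporter; series mostly up to about 92 µM; nearly all actives have a fitted effect of over 15% in size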)
# How it was run: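 Cells of a mouse NIH/3T3 clone stably expressing luciferase under the Gli1 transcriptional response element are exposed to test chemicals for 24 hr at 37 C. Pathway activation is detected as a rise in luminescence.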
# [19] = target: Androgen receptor (Homo sapiens) (UniProt P10275); assay: qHTS assay to identify small molecule antagonists of the androgen receptor (AR) signaling pathway using the MDA cell line in the presence of 0.5 nM R1881 (AID 1259243); further: nearly all actives have a fitted effect of over 50% in size
# Chain of Androgen receptor (Homo sapiens) (P10275 whole entry, looked up): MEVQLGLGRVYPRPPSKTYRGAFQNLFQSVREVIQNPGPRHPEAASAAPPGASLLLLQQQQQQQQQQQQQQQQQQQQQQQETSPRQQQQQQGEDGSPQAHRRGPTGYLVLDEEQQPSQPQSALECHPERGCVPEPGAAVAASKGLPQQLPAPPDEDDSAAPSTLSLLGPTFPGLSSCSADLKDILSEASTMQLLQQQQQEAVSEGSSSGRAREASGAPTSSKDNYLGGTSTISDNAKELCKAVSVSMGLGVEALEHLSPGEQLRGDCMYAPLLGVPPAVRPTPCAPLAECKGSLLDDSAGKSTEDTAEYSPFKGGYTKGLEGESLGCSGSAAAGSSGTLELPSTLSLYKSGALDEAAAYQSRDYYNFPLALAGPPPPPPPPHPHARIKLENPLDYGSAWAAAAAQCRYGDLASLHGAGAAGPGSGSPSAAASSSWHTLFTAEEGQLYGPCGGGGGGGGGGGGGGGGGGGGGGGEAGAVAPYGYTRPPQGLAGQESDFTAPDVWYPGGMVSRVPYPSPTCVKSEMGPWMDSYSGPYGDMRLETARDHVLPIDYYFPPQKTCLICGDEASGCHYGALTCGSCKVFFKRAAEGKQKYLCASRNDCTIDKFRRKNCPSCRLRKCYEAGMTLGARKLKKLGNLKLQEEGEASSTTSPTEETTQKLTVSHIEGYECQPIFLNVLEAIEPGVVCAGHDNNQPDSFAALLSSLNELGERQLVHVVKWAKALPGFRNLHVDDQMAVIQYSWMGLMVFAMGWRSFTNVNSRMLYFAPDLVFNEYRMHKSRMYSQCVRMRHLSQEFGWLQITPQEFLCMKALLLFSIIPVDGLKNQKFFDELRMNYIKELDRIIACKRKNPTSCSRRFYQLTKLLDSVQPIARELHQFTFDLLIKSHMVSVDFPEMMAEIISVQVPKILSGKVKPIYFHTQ
# How it was run: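 Stably transfected MDA-kb2 cells express luciferase from an MMTV promoter bearing both AR and GR response elements. Compounds plus 0.5 nM R1881 (final) were incubated 16 hr at 37C without CO2, then luminescence measured.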
# [20] = qHTS assay to identify small molecule phospholipidosis (PLD) inducers (AID 1259344; active means well fitted curve in the direction sought with a large enough effect; an effect the other way counts as inactive or inconclusive)
# How it was run: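 Image-based: LipidTOX Red pit count/intensity per well and per cell; HepG2, 24 h compound at 37 C, PFA fixation, Hoechst counterstain.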
structure (smiles),measurement,setting,value
CC(C)(c1cc(Br)c(OCC(Br)CBr)c(Br)c1)c1cc(Br)c(OCC(Br)CBr)c(Br)c1 (stereo not given),Potency,[1],inactive
same,Potency,[2],inactive
same,Potency,[3],inactive
same,Potency,[4],inactive
same,Potency,[5],inactive
same,Potency,[6],inactive
same,Potency,[7],inactive
same,Potency,[8],inactive
same,Potency,[9],inactive
same,Potency,[10],inactive
same,Potency,[11],inactive
same,Potency,[12],inactive
same,Potency,[13],inactive
same,Potency,[14],inactive
same,Potency,[15],inactive
same,Potency,[16],inactive
same,Potency,[17],inactive
same,Potency,[18],inactive
c1ccsc1,Potency,[1],inactive
same,Potency,[2],inactive
same,Potency,[3],inactive
same,Potency,[4],inactive
same,Potency,[5],inactive
same,Potency,[6],inactive
same,Potency,[7],inactive
same,Potency,[8],inactive
same,Potency,[9],inactive
same,Potency,[10],inactive
same,Potency,[11],inactive
same,Potency,[12],inactive
same,Potency,[19],inactive
same,Potency,[13],inactive
same,Potency,[14],inactive
same,Potency,[15],inactive
same,Potency,[16],inactive
same,Potency,[17],inactive
same,Potency,[18],inactive
ClCCl,Potency,[1],inactive
same,Potency,[2],inactive
same,Potency,[3],inactive
same,Potency,[4],inactive
same,Potency,[5],inactive
same,Potency,[6],inactive
same,Potency,[7],inactive
same,Potency,[8],inactive
same,Potency,[9],inactive
same,Potency,[10],inactive
same,Potency,[11],inactive
same,Potency,[12],inactive
same,Potency,[19],inactive
same,Potency,[13],inactive
same,Potency,[14],inactive
same,Potency,[15],inactive
same,Potency,[16],inactive
same,Potency,[17],inactive
same,Potency,[18],inactive
Cc1cccc(C(=O)O)c1O,Potency,[1],inactive
same,Potency,[2],inactive
same,Potency,[3],inactive
same,Potency,[4],inactive
same,Potency,[5],inactive
same,Potency,[6],inactive
same,Potency,[7],inactive
same,Potency,[8],inactive
same,Potency,[9],inactive
same,Potency,[10],inactive
same,Potency,[11],inactive
same,Potency,[12],inactive
same,Potency,[13],inactive
same,Potency,[20],inactive
same,Potency,[14],inactive
same,Potency,[15],inactive
same,Potency,[18],inactive
C#C[C@]1(O)CC[C@H]2[C@@H]3[C@H](C)CC4=C(CCC(=O)C4)[C@H]3CC[C@@]21C,Potency,[1],inactive
same,Potency,[2],inactive
same,Potency,[3],inactive
same,Potency,[4],inactive
same,Potency,[5],inactive
same,Potency,[6],inactive
same,Potency,[7],inactive
same,Potency,[8],inactive
same,Potency,[9],inactive
same,Potency,[10],inactive
same,Potency,[11],inactive
same,Potency,[12],inactive
same,Potency,[13],inactive
same,Potency,[20],inactive
same,Potency,[14],inactive
same,Potency,[15],inactive
same,Potency,[16],inactive
same,Potency,[17],inactive
same,Potency,[18],inactive
CC1(C)CC(O)CC(C)(C)N1,Potency,[1],inactive
same,Potency,[2],inactive
same,Potency,[3],inactive
same,Potency,[4],inactive
same,Potency,[5],inactive
same,Potency,[6],inactive
same,Potency,[7],inactive
same,Potency,[8],inactive
same,Potency,[9],inactive
same,Potency,[10],inactive
same,Potency,[11],inactive
same,Potency,[12],inactive
same,Potency,[13],inactive
same,Potency,[14],inactive
same,Potency,[15],inactive
same,Potency,[16],inactive
C#C[C@]1(OC(C)=O)CC[C@H]2[C@@H]3CCC4=C/C(=N/O)CC[C@@H]4[C@H]3CC[C@@]21CC,Potency,[1],inactive
same,Potency,[2],inactive
same,Potency,[3],inactive
same,Potency,[4],inactive
same,Potency,[5],inactive
same,Potency,[6],23.9 µM (active)
same,Potency,[7],21.3 µM (active)
same,Potency,[8],inactive
same,Potency,[9],inactive
same,Potency,[10],inactive
same,Potency,[11],inactive
same,Potency,[12],inactive
same,Potency,[13],inactive
same,Potency,[20],inactive
same,Potency,[14],inactive
same,Potency,[15],inactive
same,Potency,[16],inactive
same,Potency,[17],inactive
same,Potency,[18],inactive
C=Cc1ccccc1C=C,Potency,[1],inactive
same,Potency,[2],inactive
same,Potency,[3],inactive
same,Potency,[4],inactive
same,Potency,[5],inactive
same,Potency,[6],inactive
same,Potency,[7],inactive
same,Potency,[8],inactive
same,Potency,[9],inactive
same,Potency,[10],inactive
same,Potency,[11],inactive
same,Potency,[12],inactive
same,Potency,[13],inactive
same,Potency,[14],inactive
same,Potency,[15],inactive
same,Potency,[16],inactive
same,Potency,[17],inactive
same,Potency,[18],inactive
CCCCC/C=C\C/C=C\CCCCCCCC(=O)O,Potency,[1],inactive
same,Potency,[2],inactive
same,Potency,[3],inactive
same,Potency,[4],inactive
same,Potency,[5],inactive
same,Potency,[6],inactive
same,Potency,[7],inactive
same,Potency,[8],inactive
same,Potency,[9],inactive
same,Potency,[10],inactive
same,Potency,[11],inactive
same,Potency,[12],inactive
same,Potency,[13],inactive
same,Potency,[20],inactive
same,Potency,[14],inactive
same,Potency,[15],inactive
same,Potency,[16],inactive
same,Potency,[17],inactive
same,Potency,[18],inactive
CN(C)Cc1ccccc1O,Potency,[1],inactive
same,Potency,[2],inactive
same,Potency,[3],inactive
same,Potency,[4],inactive
same,Potency,[5],inactive
same,Potency,[6],inactive
same,Potency,[7],inactive
same,Potency,[8],inactive
same,Potency,[9],inactive
same,Potency,[10],inactive
same,Potency,[11],inactive
same,Potency,[12],inactive
same,Potency,[19],inactive
same,Potency,[13],inactive
same,Potency,[14],inactive
same,Potency,[15],inactive
same,Potency,[16],inactive
same,Potency,[17],inactive
same,Potency,[18],inactive
CC(C(=O)O)c1ccc2c(c1)[nH]c1ccc(Cl)cc12 (stereo not given),Potency,[1],inactive
same,Potency,[2],inactive
same,Potency,[3],inactive
same,Potency,[4],inactive
same,Potency,[5],inactive
same,Potency,[6],inactive
same,Potency,[7],inactive
same,Potency,[8],inactive
same,Potency,[9],inactive
same,Potency,[10],inactive
same,Potency,[11],inactive
same,Potency,[12],inactive
same,Potency,[13],inactive
same,Potency,[20],inactive
same,Potency,[15],inactive
same,Potency,[16],inactive
same,Potency,[17],inactive
same,Potency,[18],inactive
CCN1C(=O)c2ccccc2C1Nc1ccc(OCCN2CCCCC2)cc1 (stereo not given),Potency,[1],inactive
same,Potency,[2],inactive
same,Potency,[3],inactive
same,Potency,[4],inactive
same,Potency,[5],inactive
same,Potency,[6],4.77 µM (active)
same,Potency,[7],3.79 µM (active)
same,Potency,[8],inactive
same,Potency,[9],inactive
same,Potency,[10],inactive
same,Potency,[11],inactive
same,Potency,[12],inactive
same,Potency,[19],inactive
same,Potency,[13],inactive
same,PLD induction,[20],0.829% [at 7.66 µM]
same,Potency,[14],inactive
same,Potency,[15],inactive
same,Potency,[16],inactive
same,Potency,[17],inactive
same,Potency,[18],inactive
CCC(CC)(CC(=O)Nc1cccc(/C=C/c2nc(C3CCC3)cs2)c1)C(=O)O,Potency,[1],inactive
same,Potency,[2],inactive
same,Potency,[3],inactive
same,Potency,[4],inactive
same,Potency,[5],inactive
same,Potency,[6],inactive
same,Potency,[7],inactive
same,Potency,[8],inactive
same,Potency,[9],inactive
same,Potency,[10],inactive
same,Potency,[11],inactive
same,Potency,[12],inactive
same,Potency,[13],inactive
same,Potency,[20],inactive
same,Potency,[14],inactive
same,Potency,[15],inactive
same,Potency,[16],inactive
same,Potency,[17],inactive
same,Potency,[18],inactive
